An excerpt weighted towards active compounds, which were near 18% of everything screened.
DT40 TDP1 CPT = growth inhibition of DT40 Tdp1-/-;hTDP1 cells with camptothecin (screen for TDP1 inhibitors); chicken DT40 Tdp1-/-;hTDP1 cells + 20 nM CPT, ATP luminescence, 48 h; Potency, µM (titrated, usually from 46.2 µM), for the others: top-dose activity change, negative = growth inhibition, usual class: inhibitors; 420,000 compounds, 12% hits; note: potency is the fitted concentration of half-maximal effect; nearly all actives have a fitted effect of over 55% in size
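Cell growth measured by CellTiter-Glo luminescence after a minimum 48 h, 37 C compound exposure with 20 nM CPT in Tdp1-knockout DT40 cells stably expressing hTDP1, seeded 400/well; qHTS titration format.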
IL1B secr inh = inhibitors of inflammasome signaling (IL-1 beta secretion). THP-1 LPS/ATP IL-1B secretion, AlphaLISA, 16 h; hits give low values. activity change, % at 57.5 µM. 360,000 compounds, 4.7% hits; in the data active = activity change below about -50%; inconclusive = mostly about -30% to -49%
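Secreted IL-1B measured by AlphaLISA bead assay after 16 h compound exposure of THP-1 cells; compounds (final up to 57.5 uM) added 1 h before LPS (250 ng/mL) and ATP (1.25 mM) stimulation; lower signal means less secretion.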
LDHA block = LDHA (human) enzyme inhibition | P00338 | 480,000 compounds, 0.15% hits | activity change, % (values are at about 110 or 230 µM) | AID 1347041 | purified LDHA, NADH/diaphorase-resazurin fluorescence; hits give low values; in the data active = activity change below about -30%; inconclusive = mostly about -25% to -30%;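 note: plate controls were DMSO wells for no effect and wells without enzyme for full effect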
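Enzyme activity of human lactate dehydrogenase 5 (2 nM; 0.06 mM NADH, 0.2 mM pyruvate, 5 min, RT) is measured via a resazurin/diaphorase fluorescence readout of residual NADH.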
TDP1 cell noCPT = qHTS for Inhibitors of human tyrosyl-DNA phosphodiesterase 1 (TDP1): qHTS in cells in absence of CPT. 420,000 compounds, 15% hits. DT40 Tdp1-/- hTDP1 cells, no CPT, ATP luminescence, 48 h. AID 686978, 2013. Potency, µM (doses to about 46.2 µM), inactives show at the highest dose activity change, negative = growth inhibition, actives largely listed as inhibitors; note: potency is the fitted concentration of half-maximal effect; nearly all actives have a fitted effect of over 55% in size
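Compound effects on proliferation are scored in DT40 Tdp1-/-;hTDP1 cells in the absence of CPT. ATP levels (CellTiter-Glo luminescence) are recorded after a ≥48 hr, 37 °C incubation.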
VP16 counter = inhibits Gal4-VP16 luciferase reporter, ROR gamma counter-screen; Drosophila S2 Gal4-VP16 UAS-luciferase, luminescence, 20 h; Potency, µM (top dose mostly 53.6 µM), inactives show at the highest dose activity, negative = inhibition, hits mostly inhibitors; 310,000 compounds, 3.5% hits; AID 2546;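 note: Gal4-VP16 expression switched on by copper sulfate through the metallothionein promoter; potency is the fitted concentration of half-maximal effect; nearly all actives have a fitted effect of over 50% in size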
RORgamma inh = ROR gamma (mouse) transcription inhibition; P51450; Drosophila S2 Gal4-RORgamma UAS-luciferase reporter, 20 h; Potency, µM (doses to about 53.6 µM), for the others: at the highest dose activity change, negative = inhibition, hits mostly inhibitors; 310,000 compounds, 5.4% hits; AID 2551; note: potency is the fitted concentration of half-maximal effect; nearly all actives have a fitted effect of over 60% in size
Target sequence (P51450 whole entry, looked up, the tested form may be a part): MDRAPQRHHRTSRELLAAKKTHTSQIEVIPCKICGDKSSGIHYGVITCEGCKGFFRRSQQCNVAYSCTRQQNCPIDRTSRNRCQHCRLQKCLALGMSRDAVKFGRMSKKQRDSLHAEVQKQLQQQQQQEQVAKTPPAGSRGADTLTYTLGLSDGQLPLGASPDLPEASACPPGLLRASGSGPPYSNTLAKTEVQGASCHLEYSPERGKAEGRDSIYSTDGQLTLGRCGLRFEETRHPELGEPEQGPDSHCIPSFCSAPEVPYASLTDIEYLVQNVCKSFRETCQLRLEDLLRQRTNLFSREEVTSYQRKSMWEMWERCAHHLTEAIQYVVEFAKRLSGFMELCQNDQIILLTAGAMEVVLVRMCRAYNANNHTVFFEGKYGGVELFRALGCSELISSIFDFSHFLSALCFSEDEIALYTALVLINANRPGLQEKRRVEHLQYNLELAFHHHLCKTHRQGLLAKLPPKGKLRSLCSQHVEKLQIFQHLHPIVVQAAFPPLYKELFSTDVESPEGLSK
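Drosophila S2 cells stably expressing Gal4-DBD/mouse RORγ fusion under metallothionein promoter plus UAS-luciferase; compound 1 h, then 700 uM CuSO4 induction for 20 h at ambient temperature; inhibition read as reduced luminescence.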
Starred values were filed as active, the others as inactive; ! = not confirmed by another sample; [ ] = remark or other dose. Unless noted, calls come from the whole dose curve; as a rule, active = well fitted curve in the direction sought with a large enough effect; inconclusive = small, poorly fitted or top-dose-only effect, or another doubt; inactive = no such curve, though single readings can be large; an effect the other way counts as inactive or inconclusive. Unless noted, % is set by controls: 0 for no effect and ±100 for the full control effect.

`CC1(C)CCC(N)c2ccccc21` (stereo unspecified) gave LDHA block 10.
Screening CCc1cc(C(=O)N/N=C/c2ccncc2)cs1 returned LDHA block -2.
For O=S(=O)(c1cccc2nsnc12)N1CCCC1c1ccc(F)cc1 (stereo unspecified) the results were LDHA block 27.
`O=[N+]([O-])c1ccc(S(=O)(=O)c2cccc(C(F)(F)F)c2)nc1` gave DT40 TDP1 CPT 2.6µM*, IL1B secr inh -102*, LDHA block 1 and TDP1 cell noCPT 0.65µM*.
For O=C1N(CCc2ccccc2)c2ccccc2C1(O)c1c[nH]c2ccccc12 (stereo unspecified) the results were LDHA block -4.
For Oc1ccc(CN2CCN(Cc3ccccc3)CC2)c2cccnc12 the results were DT40 TDP1 CPT 21µM*, IL1B secr inh 98, LDHA block 14, TDP1 cell noCPT inconclusive, VP16 counter -1% and RORgamma inh 5%.
For CCC/C(O)=C1\C(=O)CC(c2ccccc2)CC1=NCCc1c(C)[nH]c2ccc(C)cc12 (stereo unspecified) the results were DT40 TDP1 CPT 18µM*, IL1B secr inh 7, LDHA block -6, TDP1 cell noCPT inconclusive, VP16 counter -7% and RORgamma inh 2%.
For O=C1CSC(=S)N1N=Cc1cccc(OCc2ccccc2)c1 the results were DT40 TDP1 CPT -26%, IL1B secr inh -6, LDHA block -3 and TDP1 cell noCPT -2%.
O=C(NCc1ccc(Cl)c(Cl)c1)c1cc(C2CCCCN2C(=O)c2ccccn2)on1 (stereo unspecified) was read as DT40 TDP1 CPT 10µM*, IL1B secr inh 0, LDHA block -13 and TDP1 cell noCPT 18µM*.
Screening Cc1ccc(C2Oc3ccccc3C3=C2C(c2cccs2)n2ncnc2N3)cc1 (stereo unspecified) returned DT40 TDP1 CPT inconclusive, IL1B secr inh 22, LDHA block -4, TDP1 cell noCPT inconclusive, VP16 counter inconclusive and RORgamma inh 11µM*.
Screening COC(=O)[C@@]1(Cc2ccc(F)cc2)[C@H]2c3cc(C(=O)N(C)C)n(Cc4ccccc4)c3C[C@H]2CN1C(=O)c1ccccc1 returned DT40 TDP1 CPT 5.2µM*, IL1B secr inh -22, LDHA block -3, TDP1 cell noCPT 21µM*, VP16 counter 1% and RORgamma inh inconclusive.
For Cc1nc(-c2cccc(NC(=O)Nc3ccc([N+](=O)[O-])cc3)c2)no1 the results were DT40 TDP1 CPT 5.2µM*, LDHA block -6 and TDP1 cell noCPT 4.6µM*.
For CC(C)c1ccc(/C=C2\SC(=O)N(CC(=O)NC3CCS(=O)(=O)C3)C2=O)cc1 (stereo unspecified) the results were DT40 TDP1 CPT 23µM*, IL1B secr inh -30, LDHA block -1, TDP1 cell noCPT 16µM*, VP16 counter 7.1µM* and RORgamma inh inconclusive.
Screening O=C(NCc1coc(-c2cccs2)n1)c1cccc(Cl)c1Cl returned LDHA block -6.
Cc1c(OS(=O)(=O)c2cccs2)ccc2c(-c3ccccc3)cc(=O)oc12 was read as LDHA block 12.
CC1CCCC(C)N1CC(O)Cn1c2ccccc2c2ccccc21 (stereo unspecified) was read as DT40 TDP1 CPT 1.8µM*, IL1B secr inh -8, LDHA block -3, TDP1 cell noCPT 2.6µM*, VP16 counter 0% and RORgamma inh 1%.
Screening N#Cc1cccc(NC(=O)CCC(=O)c2ccc3c(c2)OCCCO3)c1 returned LDHA block -4.
`Cc1cc(C)cc(OCCSc2nc3ccc(NC(=O)COc4ccccc4)cc3s2)c1` gave DT40 TDP1 CPT inconclusive, LDHA block -3 and TDP1 cell noCPT inconclusive.
O=C(Nc1cccnc1)c1ccco1 was read as DT40 TDP1 CPT inconclusive, IL1B secr inh -3, LDHA block -6, TDP1 cell noCPT 23µM*, VP16 counter 5% and RORgamma inh 24%.
Screening CN(C)S(=O)(=O)c1ccc2c(c1)C(=NO)c1cc(S(=O)(=O)N(C)C)ccc1-2 returned DT40 TDP1 CPT inconclusive, IL1B secr inh 9, LDHA block -5, TDP1 cell noCPT 8.2µM*, VP16 counter 4% and RORgamma inh 8%.
Screening O=C(NCc1cccnc1)c1ccc(NC(=O)c2ccc(Br)cc2)cc1 returned DT40 TDP1 CPT 9.2µM*, IL1B secr inh 53, LDHA block -10, TDP1 cell noCPT 15µM*, VP16 counter -10% and RORgamma inh 29%.
`Cc1c(C(=O)NCCSCc2ccc(F)cc2)cnn1-c1ccc(Cl)cc1` gave DT40 TDP1 CPT -13%, LDHA block -2, TDP1 cell noCPT inconclusive, VP16 counter -8% and RORgamma inh 33%.
Screening O=C(N/N=C/c1cccs1)c1ccccn1 returned DT40 TDP1 CPT -5%, IL1B secr inh -25, LDHA block 1, TDP1 cell noCPT -25%, VP16 counter inconclusive and RORgamma inh 14µM*.
Screening Nc1nc2n(n1)C(c1ccccc1Cl)CC(c1ccc(F)cc1)N2 (stereo unspecified) returned DT40 TDP1 CPT 16µM*, IL1B secr inh -4, LDHA block 1, TDP1 cell noCPT inconclusive, VP16 counter -5% and RORgamma inh 1%.
For CC(C)Cn1c(=O)c2ccccc2n2c(CCC(=O)Nc3cccc(Cl)c3)nnc12 the results were DT40 TDP1 CPT inconclusive, LDHA block -9 and TDP1 cell noCPT 16µM*.
For COc1ccc2c(CSc3nnnn3-c3ccccc3)cc(=O)oc2c1 the results were LDHA block 7.
CC(C)c1cccc(C(C)C)c1NC(=O)/C=C/c1cccc(F)c1 was read as LDHA block 1.
`N#C/C(=C/c1c[nH]c2ccccc12)C(=O)N1CCCC1` gave LDHA block -1.
For O=C(Nc1nc2ccccc2s1)c1ccc2sc([C@H]3C[C@H](O)[C@@H](CO)O3)nc2c1 the results were DT40 TDP1 CPT 16µM*, IL1B secr inh 8, LDHA block -2 and TDP1 cell noCPT 16µM*.
Screening CCC(=O)NC1(C(F)(F)F)N=C(c2ccccc2)N(CCc2ccccc2)C1=O (stereo unspecified) returned LDHA block -2.
Screening O=C(NCCN1CCOCC1)c1ccc2c(c1)N(Cc1ccccc1F)C(=O)c1ccccc1S2 returned DT40 TDP1 CPT 21µM*, IL1B secr inh -30, LDHA block -5, TDP1 cell noCPT -29%, VP16 counter -13%[10 µM] and RORgamma inh 42%.
Screening O=C(NCc1ccoc1)Nc1cccc(C(=O)N2CCCC2)c1 returned LDHA block -1.
Screening O=S(=O)(NCc1ccccc1F)c1ccc2c(c1)OCCO2 returned LDHA block -2.

Assay outcomes deposited in PubChem BioAssay by National Center for Advancing Translational Sciences (NCATS).
